Measurements reported in PubChem BioAssay (EPA / NIEHS).
Several values for one entry are separate records, joined by “and”; a condition that tells them apart may be missing. Identical values can stand only once. Records with an inconclusive call do not appear. Some structures have more than one record in an assay (separate samples or runs), and their calls can disagree. Activity calls are given as the source filed them. The calls were made as follows: active = hit-call score of the fitted dose curve at least 0.9, where 1 is the maximum; inconclusive = response in the unintended direction; inactive = score below 0.9.

These compounds were tested against Glucocorticoid receptor (Homo sapiens) (UniProt P04150) (assay: NVS_NR_hGR: NovaScreen (NVS) Nuclear Receptor Binding Assay for human Glucocorticoid Receptor (GR) (AID 2283363)).
Glucocorticoid receptor (Homo sapiens), sequence (P04150 whole entry, looked up): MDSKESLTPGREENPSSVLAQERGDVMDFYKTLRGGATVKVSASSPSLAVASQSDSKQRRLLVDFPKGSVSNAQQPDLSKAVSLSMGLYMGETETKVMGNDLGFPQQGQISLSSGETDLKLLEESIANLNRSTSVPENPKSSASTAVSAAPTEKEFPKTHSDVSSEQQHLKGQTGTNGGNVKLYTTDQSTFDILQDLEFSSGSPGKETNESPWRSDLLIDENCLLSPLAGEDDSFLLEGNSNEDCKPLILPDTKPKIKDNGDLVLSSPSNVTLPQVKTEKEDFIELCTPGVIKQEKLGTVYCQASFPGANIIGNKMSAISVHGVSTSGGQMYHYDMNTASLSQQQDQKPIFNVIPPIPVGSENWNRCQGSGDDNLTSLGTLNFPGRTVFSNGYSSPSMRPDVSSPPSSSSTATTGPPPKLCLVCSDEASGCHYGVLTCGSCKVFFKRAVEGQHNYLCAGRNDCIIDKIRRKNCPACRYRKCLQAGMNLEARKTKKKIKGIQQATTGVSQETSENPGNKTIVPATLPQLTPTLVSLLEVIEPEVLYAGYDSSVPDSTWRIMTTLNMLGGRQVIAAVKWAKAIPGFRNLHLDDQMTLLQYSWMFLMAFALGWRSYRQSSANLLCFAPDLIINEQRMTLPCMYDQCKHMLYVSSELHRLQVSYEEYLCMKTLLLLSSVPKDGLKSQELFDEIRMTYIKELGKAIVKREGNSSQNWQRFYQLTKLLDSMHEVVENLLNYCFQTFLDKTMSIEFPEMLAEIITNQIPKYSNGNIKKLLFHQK
Experimental: NVS_NR_hGR is a biochemical, single-readout assay that uses extracted gene-proteins in a cell-free assay. Measurements were taken 16 hours after chemical dosing in a 96-well plate.NVS_NR_hGR is one of one assay component(s) measured or calculated from the NVS_NR_hGR assay. It is designed to make measurements of radioligand binding, a form of binding reporter, as detected with scintillation counting signals by Filter-based radiodetection technology.Data from the assay component NVS_NR_hGR was analyzed into 1 assay endpoint. This assay endpoint, NVS_NR_hGR, was analyzed in the positive analysis fitting direction relative to DMSO as the negative control and baseline of activity. Using a type of binding reporter, loss-of-signal activity can be used to understand changes in the binding as they relate to the gene NR3C1. Furthermore, this assay endpoint can be referred to as a primary readout, because the performed assay has only produced 1 assay endpoint. To generalize the intended target to other relatable targets, this assay endpoint is annotated to the nuclear receptor intended target family, where the subfamily is steroidal.
Binding assays used specific radioligands (tritiated, iodinated) with non-radioactive competitive displacement ligands in agonist or antagonist protocols (as indicated) and various reference compounds and inhibitors to titrate specific binding to receptors and transporters. Most enzyme assays (CYPs, kinases, phosphatases, proteases, HDACs) used recombinant protein and specific substrates (fluorescence mostly, some colorimetric and radioactive) and inhibitors, followed by a biochemical separation of substrate and product. All assays for the biochemical HTS were initially run in duplicate at a single concentration (10 uM for CYP450 assays and 25 uM for all others). […] Each assay was run with positive and negative controls, and concurrent controls on every plate. The follow-up (secondary) screen tested active chemical-pairs in concentration series, as well as a few additional assays not tested in the primary screen, some selected negative inactives, and several cases re-run in the concentration series for confirmatory purposes.
`C[C@]12CC[C@@H]3c4ccc(O)cc4CC[C@H]3[C@@H]1CC[C@H]2O` was tested, and the AC50 was 374 nM (active) and 448 nM (active) and 261 nM (active) and the outcome was “inactive”.
`Clc1ccccc1C(c1ccccc1)(c1ccccc1)n1ccnc1` was tested, and the AC50 was 0.7 µM (active).
`CCCCCCCCOC(=O)c1cc(O)c(O)c(O)c1` was tested, and the AC50 was 1.14 µM (active).
`COc1ccc2cc(S(=O)(=O)N[C@H](CC(=O)N[C@H](Cc3ccc(CN4[C@H](C)CCC[C@@H]4C)cc3)C(=O)N(C)C(C)C)c3ccc4c(c3)OCO4)ccc2c1` was tested, and the outcome was “inactive”.
With `CCN(CC)C(=O)c1cc(S(=O)(=O)Cc2ccccc2)c(N2CCC(c3ccccc3)CC2)cc1N(CC)CCN(C)C` the AC50 was 14.2 µM (active).
In the case of `CN(C[C@@H](CC[N+]12CCC(C3CCCCC3)(CC1)CC2)c1ccc(Cl)c(Cl)c1)C(=O)c1cc(C(F)(F)F)cc(C(F)(F)F)c1`, the AC50 is reported as 6.49 µM (active).
`O=C(O)Cc1cc(I)c(Oc2ccc(O)c(I)c2)c(I)c1` was tested, and the AC50 was 561 nM (active) [middle of 4 runs].
In the case of `CCCCOC(=O)c1ccc(O)cc1`, the outcome is reported as “inactive”.
For `CC(C)(c1cc(Br)c(O)c(Br)c1)c1cc(Br)c(O)c(Br)c1`, the AC50 was 4.97 µM (active).
With `CC/C(=C(/CC)c1ccc(O)cc1)c1ccc(O)cc1` the AC50 was 177 nM (active) and 162 nM (active) and 1.27 µM (active).
`Oc1ccc2ccccc2c1` was tested, and the outcome was “inactive”.
With `CC[C@@H]1C[C@H](N(Cc2cc(C(F)(F)F)cc(C(F)(F)F)c2)C(C)=O)c2cc(C(F)(F)F)ccc2N1C(=O)OC(C)C` the outcome was “inactive”.
`CCOC(=O)O[C@H](C)OC(=O)c1ccc2c(c1)cc(C(=O)NC1CCN(C(C)C)CC1)n2Cc1cc(-c2ccc(Cl)s2)on1` was tested, and the AC50 was 4.59 µM (active).
`CN1C(=O)N(c2ccccc2Br)Cc2cnc(Nc3ccc4c(c3)OCC(CO)O4)nc21` (centres undefined) was tested, and the outcome was “inactive”.
`Cc1c2ccccc2c(C)c2c1ccc1ccccc12` was tested, and the AC50 was 15.3 µM (active).
With `CN(C)c1ccc(C(=C2C=CC(=[N+](C)C)C=C2)c2ccc(N(C)C)cc2)cc1` the AC50 was 1.87 µM (active).
In the case of `CCN(Cc1cccnc1)C(=O)c1cccc(Cl)c1[C@]1(C)C(=O)N(Cc2ccc(OC)cc2OC)c2ccc(Cl)cc21`, the AC50 is reported as 4.93 µM (active).
With `Cc1cc(F)ccc1-c1cc(N2CC[C@@H](O)[C@H]2CO)ncc1N(C)C(=O)C(C)(C)c1cc(C(F)(F)F)cc(C(F)(F)F)c1` the AC50 was 4.3 µM (active).
With `O=C(O)c1ccccc1-n1cc(C(=O)O)c(=O)c2cc(Nc3c(F)cc(F)cc3Cl)c(Cl)cc21` the AC50 was 25 µM (active).
With `CN(C)C(=O)C1(N2CCCCC2)CCN(CC[C@@]2(c3ccc(Cl)c(Cl)c3)CN(C(=O)c3ccccc3)CCO2)CC1` the AC50 was 3.41 µM (active).
For `NCc1cccc(C2CCN(C(=O)c3ccc(C#Cc4ccccc4F)o3)CC2)c1`, the AC50 was 7.56 µM (active).
`CC(C)(O)c1ccc(CNC(=O)c2cccnc2Oc2ccc3nonc3c2)cc1` was tested, and the outcome was “inactive”.
`COc1cc(C(=O)NC2CCN(C)CC2)ccc1Nc1ncc2c(n1)N(C1CCCC1)CC(F)(F)C(=O)N2C` was tested, and the AC50 was 9.44 µM (active).
